Reference: PubChem BioAssay AID624330 (Southern Research Specialized Biocontainment Screening …, 2012)
Values joined by “and” are separate entries in the source; they are usually repeats but may differ in a detail not shown here. Identical values can stand only once. The whole screen tested about 340,000 compounds, of which about 2,100 (0.62%) were called active. The list is a sample of the results. Entries with a potency or affinity are not part of this list. A number with no mark means an inactive call.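 How the source made its calls: active means first-screen hits whose inhibition reached a set limit at any dose in the follow-up dose series; inconclusive means inhibition above the set first-screen limit but never retested; inactive means the rest.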

molecular target: Rac GTPase-activating protein 1 (Homo sapiens) (UniProt Q9H0H5); assay: MgcRacGAP GTPase-activating activity inhibitors, confirmation, biochemical, ADP Hunter fluorescence, primary and confirmatory (AID 624330); conditions: MgcRacGAP-stimulated Rac1 GTP hydrolysis, at 30 µM, active compounds read high, GST-tagged Rac1 F28L mutant substrate;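 further: fluorescence reports GDP produced by GAP-driven GTP hydrolysis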
Sequence (Q9H0H5 whole entry, looked up): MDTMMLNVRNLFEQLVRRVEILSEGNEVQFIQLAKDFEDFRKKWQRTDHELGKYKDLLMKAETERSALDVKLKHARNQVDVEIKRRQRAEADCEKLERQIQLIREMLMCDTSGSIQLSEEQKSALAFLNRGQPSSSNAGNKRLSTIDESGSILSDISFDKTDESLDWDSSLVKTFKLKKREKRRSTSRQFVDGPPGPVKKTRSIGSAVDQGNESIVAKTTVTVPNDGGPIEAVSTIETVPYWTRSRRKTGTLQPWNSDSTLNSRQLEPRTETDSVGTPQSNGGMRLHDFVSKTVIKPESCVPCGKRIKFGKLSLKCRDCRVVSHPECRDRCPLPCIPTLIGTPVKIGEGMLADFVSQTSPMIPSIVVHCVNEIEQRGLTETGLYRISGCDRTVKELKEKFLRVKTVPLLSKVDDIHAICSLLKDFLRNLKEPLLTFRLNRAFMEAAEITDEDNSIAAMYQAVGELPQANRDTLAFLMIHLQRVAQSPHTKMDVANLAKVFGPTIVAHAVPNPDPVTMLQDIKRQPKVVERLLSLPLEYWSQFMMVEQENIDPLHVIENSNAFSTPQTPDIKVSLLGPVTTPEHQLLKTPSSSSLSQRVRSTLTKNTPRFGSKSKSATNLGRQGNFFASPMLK

SMILES | inhibition
COc1ccc(C(C)C)cc1S(=O)(=O)Nc1ccccn1 | -2.56%
COc1ccc(N(C(=O)c2ccncc2)S(=O)(=O)c2cccs2)cc1 | 5.29%
COc1ccc(C(=O)N(c2ccc(OC)cc2)S(=O)(=O)c2cccs2)cc1 | 3.2%
O=C(Nc1ccc(-c2nc3ccccc3[nH]2)cc1)c1ccc2c(c1)OCO2 | 0.3%
COc1ccccc1C1C2=C(N=C3SCC(=O)N31)c1ccccc1CC2 (stereo unspecified) | 7%
CCOC(=O)c1cc(-c2ccccc2)nn1CCC#N | 8.67%
COc1ccc(OCc2nn3c(Cn4cnc5ccccc54)nnc3s2)cc1 | 19.9%
Cc1ccnc(SCc2cn3c(C)cccc3n2)n1 | 0.6%
COc1ccc(/C=C/C(=O)OCC(=O)NC2CCS(=O)(=O)C2)cc1 (stereo unspecified) | -1.92%
COc1ccc(/C=C/C(=O)OCC(=O)NCCC2=CCCCC2)cc1OC | 4.2%
COc1cc(/C=C/C(=O)OCC(=O)NC2CCCCCCC2)ccc1O | 26.5%
COc1cccc(/C=C/C(=O)OCC(=O)NCC2CCCCC2)c1OC | -1.97%
COc1cc(/C=C/C(=O)OCC(=O)NC2CCS(=O)(=O)C2)ccc1OC(F)F (stereo unspecified) | 2.44%
COc1cc(/C=C/C(=O)OCC(=O)NCCC2=CCCCC2)cc(OC)c1OC | -10.3%
CCCSCCCNC(=O)c1ccc(C)c(NC(=O)C2=C(C)OCCS2)c1 | 6.84%
CCC(=O)N1C(=O)CCN(C(C)=O)c2ccccc21 | 11.8%
COc1cccc(NC(=O)CN(C)C(=O)C(CCSC)NC(=O)c2ccco2)c1 (stereo unspecified) | 1.87%
Cc1nn(C)c(=S)[nH]c1=S | -2.65%
O=C(NCc1nc2ccccc2[nH]1)c1cccc(S(=O)(=O)N2CCCCC2)c1 | 1.53%
COc1cc(/C=N/NC(=O)c2sc(N)c(C#N)c2C)cc(Br)c1O | 11.7%
Cc1c(C(=O)N/N=C/c2cccnc2)sc(N)c1C#N | 6.19%
COc1ccc(C(=O)NC2=Nc3ccccc3N=C(C)C2c2ccccc2)cc1 (stereo unspecified) | 0.78%
Nc1cc(N)nc(SCC(=O)N2CCN(S(=O)(=O)c3ccccc3)CC2)n1 | 7.76%
c1ccc2c(c1)Nc1cc3ccccc3cc1O2 | -1.21%

SMILES | inhibition
CCOc1cc(/C=N\NC(=O)Cn2nnc3ccccc32)ccc1O | 28.1%
COc1ccc(/C=N/NC(=O)C(C)n2nnc3ccccc32)cc1OC (stereo unspecified) | 8.77%
COc1ccc(C(O)c2nc3ccccc3n2C)cc1OC (stereo unspecified) | 3.18%
Cc1cccc(C(C)n2nnc3ccccc32)c1O (stereo unspecified) | 6.53%
COc1ccc(/C=N/NC(=O)Cn2nnc3ccccc32)cc1OC | 3.04%
COc1cccc(/C=N/NC(=O)C(C)n2nnc3ccccc32)c1 (stereo unspecified) | 9.47%
COc1cccc(/C=N/NC(=O)CCn2nnc3ccccc32)c1 | 1.99%
COc1ccc(/C=N/NC(=O)CCn2nnc3ccccc32)cc1 | 15.9%
O=C(c1ccnc(Cl)c1)N1CCCC(Nc2ccc(F)cc2)C1 (stereo unspecified) | 6.71%
CCc1nnc(NC(=O)CSc2nnc(C3CC3)n2C)s1 | 3.03%
Cc1ccc(OC/C(O)=C(\C#N)c2nc3ccccc3s2)cc1 | 0.24%
CN(C1CCS(=O)(=O)C1)S(=O)(=O)c1ccc(N2CCCC2=O)cc1 (stereo unspecified) | 14.4%
COc1ccc(CCNC(=O)C(=O)NCC2CCCN2S(=O)(=O)c2ccccc2)cc1OC (stereo unspecified) | 1.68%
CC(NC(=O)Nc1ccc([N+](=O)[O-])cc1)C(c1cccs1)N1CCCC1 (stereo unspecified) | 8.33%
COc1ccc(/C=N/NC(=O)CCn2c3ccccc3c3ccccc32)cc1O | 11.7%
COc1ccc(/C=N/NC(=O)CCn2c3ccccc3c3ccccc32)cc1OC | -2.76%
COc1ccc(CCc2ccc3cc(OC)ccc3n2)cc1 | 1.87%
O=C(O)c1ccccc1C(=O)N(Cc1ccccc1)Cc1ccccc1 | 4%
CC(C)[C@H](N)c1cn([C@@H](CO)C(=O)N2CCNCC2)nn1 | 6.71%
CCCc1c(C(=O)N/N=C/c2ccc3c(c2)OCO3)nnn1-c1nonc1N | 3.5%
CC(C#N)(NC(=O)CN1CCN(S(=O)(=O)c2cccc(F)c2)CC1)C1CC1 (stereo unspecified) | 23.8%
COc1ccc(CCC(=O)N2CCN(S(=O)(=O)c3ccc(OC)c([N+](=O)[O-])c3)CC2)cc1 | 14.3%
Cc1nc2ncnn2c(C)c1CCC(=O)NCCc1ccccc1 | 3.16%
Cc1ccc([N+](=O)[O-])c2c1C(N1CCCC1)C(C)(C)O2 (stereo unspecified) | 5.51%

SMILES | inhibition
N#Cc1ccccc1NC(=O)CN1CCN(Cc2ccccc2)CC1 | -4.52%
COC(=O)c1ccc(C)c(-n2c(C)cc(C=O)c2C)c1 | 2.91%
NC(=O)CN1CCN(c2cccc(Cl)c2)CC1 | 6.34%
Clc1cccc(N2CCN(CCCN3CCN(c4ccccc4)CC3)CC2)c1 | 7.52%
COC(=O)N1CCN(c2ccc(Cl)c(Cl)c2)CC1 | 6.48%
CCOC(=O)N1CCN(c2ccc(Cl)c(Cl)c2)CC1 | -6.41%
COc1ccc(NC(=O)c2ccc3ccccc3n2)cc1S(=O)(=O)N1CCCCC1 | 3.75%
O=C(O)C(O)Cc1c[nH]c2ccccc12 (stereo unspecified) | 5.43%
Cc1ccc(S(=O)(=O)Nc2ccccc2N=Cc2ccc([N+](=O)[O-])cc2[N+](=O)[O-])cc1 | 4.67%
O=C(CN1CCN(c2ccccn2)CC1)Nc1nc2ccccc2s1 | 12.2%
CCOc1ccc2nc(NC(=O)CN3CCN(CC)CC3)sc2c1 | 5.24%
O=C(CN1CCN(Cc2ccccc2)CC1)Nc1nc2ccccc2s1 | 14%
COc1ccc2nc(NC(=O)CN3CCN(C)CC3)sc2c1 | 14.5%
CCCN1CCN(CC(=O)Nc2nc3ccccc3s2)CC1 | 12.4%
CCOC(=O)N1CCN(CC(=O)Nc2nc3ccccc3s2)CC1 | -4.03%
Cc1[nH]nc(N=CC2=C(O)CC(c3ccco3)CC2=O)c1-c1ccccc1 (stereo unspecified) | -2.48% and -0.93%
CNC(=O)c1cc(C(=O)c2ccc(F)cc2Cl)c[nH]1 | 4.17%
CC1CCCCC1NC(=O)C1CC=CCC1C(=O)O (stereo unspecified) | -1.3%
CCC1=C(OC(=O)N(CC)CC)N2C(=O)OC(=NCC(=O)OC)[C@]2(Cc2ccccc2)[C@H]2C1=CC[C@H]1C(=O)N(C)C(=O)[C@H]12 | 0.87%
O=C(CN1CCN(S(=O)(=O)c2ccccc2)CC1)Nc1ccccc1C(=O)NC1CC1 | 4.29%
COc1ccc(N2CCN(C(=S)NCCc3ccccc3)CC2)cc1 | 5.11%
O=C(CN1CCN(c2ccc(F)cc2)CC1)Nc1ccccc1C(=O)NCCc1ccccc1 | 9.18%
O=C(CN1CCN(c2ccccc2)CC1)Nc1ccccc1C(=O)NCCc1ccccc1 | 15.8%
O=C(NC(=S)N1CCN(c2ccc([N+](=O)[O-])cc2)CC1)c1ccco1 | 13.1%

SMILES | inhibition
CC1CCN(CC(=O)Nc2ccccc2C(=O)NC2CC2)CC1 | 3.3%
S=C(NCCc1ccccc1)N1CCN(C(=S)NCCc2ccccc2)CC1 | 1.96%
O=C(NC(=S)N1CCN(c2ccccc2)CC1)c1ccco1 | 5.3%
O=C1CN(C(=O)CNCc2ccc(Cl)cc2)c2ccccc2N1 | 31.7%
CCCC(C(=O)Nc1ccc(S(=O)(=O)N2CCOCC2)cc1)c1ccccc1 (stereo unspecified) | 4.26%
Cc1nn(C)c(C)c1NC(=O)CN1CCC(O)(c2ccc3c(c2)OCO3)CC1 | 2.97%
COc1ccccc1NC(=O)c1ccc2c(c1)CCN2S(C)(=O)=O | 6.1%
CC(C)NC(=S)N/N=C1\CCCc2ccccc21 | 3.57%
Nc1nc(NC(=O)c2ccc(F)cc2)ns1 | 7.21%
Nc1nc(N)c2cc(CNc3ccc(Cl)c(Cl)c3)ccc2n1 | 14.7%
Cc1nc2ccc(N)cc2c(=O)n1Cc1ccc(Cl)cc1 | 4.23%
Cc1c(C(C)C[C@H](C)O)oc(=O)c2c1Oc1c(C)c(C(C)C[C@H](C)O)oc(=O)c1C2 (stereo partly specified) | 7.75%
CCN(CC)c1ccc(/C=N\N2CCN(Cc3ccc(C)cc3)CC2)cc1 | 20.7%
CN1CCN(/N=C/c2ccc(N(C)c3ccccc3)cc2)CC1 | 27.2%
CCOc1ccc(/C=N/N2CCN(Cc3ccccc3)CC2)cc1 | -1.17%
CCN(CC)c1ccc(C=NN2CCCCCC2)cc1 | -1.67%
CN1CCN(/N=C/c2ccc(N(c3ccccc3)c3ccccc3)cc2)CC1 | 15.3%
CCOc1ccccc1/C=N/N1CCN(Cc2ccccc2)CC1 | -6.47%
CCN(CC)c1ccc(/C=N/N2CCN(c3ccccn3)CC2)cc1 | 13.5%
C(=N\N1CCN(Cc2ccccc2)CC1)/c1ccccc1 | 8.38%
COc1cccc(-c2nn(C)c3sc(C(=O)NCc4ccc(C)cc4)cc23)c1 | 5.17%
CCOC(=O)c1[nH]c(C)c(C(=O)OCC(=O)NCc2ccc(OC)c(OC)c2)c1C | 1.24%
Cn1ncc2c(NCc3ccccc3)nc(NCCCO)nc21 | 8.06%
CC(C)CC(NC(=O)OC(C)(C)C)c1cn([C@@H](Cc2cc3ccccc3[nH]2)C(=O)N2CCN(C(=O)OC(C)(C)C)CC2)nn1 (stereo partly specified) | 9.06%
